Source: PubChem BioAssay AID1159580 (chemical genetic matrix, 2015)
“And” between values parts separate entries of the source, which are not always exact repeats. Equal entries are not always repeated. Out of some 5,500 compounds screened, about 2,000 (36%) were called active. Inconclusive results (about 18%) are left out. Cut-off read from the data, not from the text of the source: active = normalized growth mostly below about 0.91 (no sharp cut-off); inconclusive = no clear call, values can overlap the other calls; inactive = mostly above about 0.92. Some of the results follow.

Experiment: chemical genetic growth profiling, strain panel (AID 1159580);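 note: tested at 20 µM; growth read once vehicle control cultures reached saturation at 30 °C; 1 = growth at the plate median or of vehicle wells; lower values mean less growth of the strain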
Conditions: S. cerevisiae deletion strains, growth OD

Measured: normalized growth

COc1cc2cc[n+]3cc4c(OC)c(OC)ccc4cc3c2cc1OC
inactive: locus YAL013W, strain DEP1, active compounds read low 0.996 | locus YAL021C, strain ccr4, active compounds read low 0.99 | locus YAL026C, strain drs2, active compounds read low 0.97 | locus YAL030W, strain snc1, active compounds read low 0.965 | locus YBL061C, strain skt5, active compounds read low 0.971 | locus YBR009C, strain hhf1, active compounds read low 0.984 | locus YBR021W, strain FUR4, active compounds read low 1.03 | locus YBR023C, strain chs3, active compounds read low 0.977 | locus YBR171W, strain sec66, active compounds read low 0.975 | locus YBR229C, strain ROT2, active compounds read low 0.99 | locus YBR231C, strain swc5, active compounds read low 0.983 | locus YBR279W, strain paf1, active compounds read low 0.982 | locus YCL011C, strain gbp2, active compounds read low 0.963 | locus YCL016C, strain dcc1, active compounds read low 0.976 | locus YCL029C, strain bik1, active compounds read low 0.983 | locus YCL061C, strain MRC1, active compounds read low 0.987 | locus YCL069W, strain vba3, active compounds read low 0.981 | locus YCR088W, strain abp1, active compounds read low 0.982 | locus YDL005C, strain med2, active compounds read low 0.957 | locus YDL035C, strain GPR1, active compounds read low 0.975 | locus YDL040C, strain nat1, active compounds read low 0.985 | locus YDL074C, strain BRE1, active compounds read low 0.977 | locus YDL101C, strain DUN1, active compounds read low 0.98 | locus YDL134C, strain PPH21, active compounds read low 0.985 | locus YDL192W, strain arf1, active compounds read low 0.986 | locus YDR001C, strain nth1, active compounds read low 0.964 | locus YDR069C, strain doa4, active compounds read low 0.981 | locus YDR101C, strain arx1, active compounds read low 0.978 | locus YDR137W, strain rgp1, active compounds read low 0.977 | locus YDR150W, strain NUM1, active compounds read low 0.954 | locus YDR159W, strain sac3, active compounds read low 0.982 | locus YDR162C, strain NBP2, active compounds read low 0.99 | locus YDR195W, strain ref2 0.949 | locus YDR297W, strain sur2, active compounds read low 0.979 | locus YDR318W, strain mcm21, active compounds read low 0.969 | locus YDR334W, strain swr1, active compounds read low 0.944 | locus YDR335W, strain msn5, active compounds read low 0.98 | locus YDR388W, active compounds read low 0.989 | locus YDR392W, strain spt3, active compounds read low 0.927 | locus YDR502C, strain sam2, active compounds read low 0.98 | locus YEL003W, strain gim4, active compounds read low 0.974 | locus YEL037C, strain rad23, active compounds read low 0.967 | locus YEL061C, strain CIN8 (second series), active compounds read low 0.976 | locus YEL061C, strain CIN8, active compounds read low 0.996 | locus YER015W, strain faa2, active compounds read low 0.971 | locus YER016W, strain bim1, active compounds read low 0.974 | locus YER110C, active compounds read low 0.962 | locus YER111C, strain swi4, active compounds read low 0.972 | locus YER155C, strain BEM2 (second series), active compounds read low 0.976 | locus YER155C, strain BEM2, active compounds read low 1.01 | locus YER167W, strain BCK2, active compounds read low 0.978 | locus YFR010W, strain ubp6, active compounds read low 0.952 | locus YGL078C, strain dbp3, active compounds read low 0.979 | locus YGL086W, strain mad1, active compounds read low 0.975 | locus YGL167C, strain pmr1, active compounds read low 0.973 | locus YGL173C, strain kem1, active compounds read low 0.954 | locus YGL227W, strain vid30, active compounds read low 0.973 | locus YGL240W, strain doc1, active compounds read low 0.987 | locus YGL248W, strain PDE1, active compounds read low 0.99 | locus YGL253W, strain hxk2, active compounds read low 0.974 | locus YGR078C, strain PAC10, active compounds read low 0.986 | locus YGR135W, strain pre9, active compounds read low 1 | locus YGR229C, strain SMI1, active compounds read low 1.01 | locus YGR252W, strain gcn5, active compounds read low 0.93 | locus YHR013C, strain ard1, active compounds read low 0.945 | locus YHR027C, strain rpn1, active compounds read low 0.967 | locus YHR030C, strain SLT2, active compounds read low 0.982 and 1.02 | locus YHR079C, strain IRE1 (second series), active compounds read low 0.977 | locus YHR079C, strain IRE1, active compounds read low 1.04 | locus YHR094C, strain hxt1, active compounds read low 0.969 | locus YHR129C, strain ARP1, active compounds read low 0.945 | locus YHR142W, strain chs7, active compounds read low 0.932 | locus YHR200W, strain rpn10, active compounds read low 0.965 | locus YIL066C, strain RNR3, active compounds read low 0.974 | locus YIL073C, strain SPO22, active compounds read low 0.875 | locus YIL125W, strain kgd1, active compounds read low 0.965 | locus YIR030C, strain dcg1, active compounds read low 0.98 | locus YJL092W, strain hpr5, active compounds read low 0.978 | locus YJL095W, strain BCK1 (second series), active compounds read low 0.993 | locus YJL095W, strain BCK1, active compounds read low 0.994 and 0.984 | locus YJL115W, strain asf1, active compounds read low 0.936 | locus YJL129C, strain trk1, active compounds read low 0.94 | locus YJL134W, strain LCB3, active compounds read low 0.973 | locus YJL154C, strain vps35, active compounds read low 0.967 | locus YJL164C, strain tpk1, active compounds read low 1 | locus YJL166W, strain qcr8, active compounds read low 0.984 | locus YJL168C, strain set2, active compounds read low 0.98 | locus YJL187C, strain SWE1 (second series), active compounds read low 0.976 | locus YJL187C, strain SWE1, active compounds read low 0.988 | locus YJR043C, strain POL32, active compounds read low 0.96 | locus YJR066W, strain TOR1, active compounds read low 0.976
